# Source: paper PMC5540273 (PLoS ONE, 2017)
# “And” between values parts separate entries of the source, which are not always exact repeats. Equal values may be shown once. Read-outs that look alike come from different tables or passages of the source.
# Columns and labels:
# TRKC = test system: T1, TRKC; details: concentration: 1 μM, replicates: in singlicate, n = 1
# T1 construct: gene NTRK3
# TRPM6 = details: concentration: 1 μM, replicates: in singlicate, n = 1
# TSSK1B = details: concentration: 1 μM, replicates: in singlicate; n = 1
# TSSK3 = details: concentration: 1 μM, replicates: in singlicate, n = 1
# TTK = details: concentration: 1 μM, replicates: in singlicate, n = 1
# TXK = details: concentration: 1 μM, replicates: in singlicate; n = 1
# [1] = test system: TYK2(JH1domain-catalytic); details: concentration: 1 μM, replicates: in singlicate, n = 1
# [2] = test system: TYK2(JH2domain-pseudokinase); details: concentration: 1 μM, replicates: in singlicate, n = 1
# TYRO3 = details: concentration: 1 μM, replicates: in singlicate; n = 1
# ULK1 = details: concentration: 1 μM, replicates: in singlicate, n = 1
# ULK2 = details: concentration: 1 μM, replicates: in singlicate, n = 1
# ULK3 = details: concentration: 1 μM, replicates: in singlicate, n = 1
# VEGFR2 = test system: T2, VEGFR2; details: concentration: 1 μM, replicates: in singlicate, n = 1
# T2 construct: gene KDR
# VPS34 = test system: T3, VPS34; details: concentration: 1 μM, replicates: in singlicate, n = 1
# T3 construct: gene PIK3C3
# VRK2 = details: concentration: 1 μM, replicates: in singlicate, n = 1
# WEE1 = details: concentration: 1 μM, replicates: in singlicate; n = 1
# WEE2 = details: concentration: 1 μM, replicates: in singlicate, n = 1
# WNK1 = details: concentration: 1 μM, replicates: in singlicate, n = 1
# WNK2 = details: concentration: 1 μM, replicates: in singlicate, n = 1
# WNK3 = details: concentration: 1 μM, replicates: in singlicate, n = 1
# 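Further: KINOMEscan kinase panel screen.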
structure (smiles),measurement,setting,value
Nc1nc(-c2ccccn2)c(-c2ccnc3ccccc23)s1 [GW548057],%Inh,TRKC,45%
same,%Inh,TRPM6,0%
same,%Inh,TSSK1B,0%
same,%Inh,TSSK3,9%
same,%Inh,TTK,2%
same,%Inh,TXK,0%
same,%Inh,[1],24%
same,%Inh,[2],29%
same,%Inh,TYRO3,0%
same,%Inh,ULK1,0%
same,%Inh,ULK2,0%
same,%Inh,ULK3,13%
same,%Inh,VEGFR2,12%
same,%Inh,VPS34,9%
same,%Inh,VRK2,62%
same,%Inh,WEE1,13%
same,%Inh,WEE2,0%
same,%Inh,WNK1,15%
same,%Inh,WNK2,11%
same,%Inh,WNK3,50%
O=C(Nc1ccccc1)Nc1ccc(Oc2ccc3nccn3n2)cc1,%Inh,TRKC,0%
same,%Inh,TRPM6,0%
same,%Inh,TSSK1B,1%
same,%Inh,TSSK3,0%
same,%Inh,TTK,0%
same,%Inh,TXK,12%
same,%Inh,[1],0%
same,%Inh,[2],0%
same,%Inh,TYRO3,19%
same,%Inh,ULK1,0%
same,%Inh,ULK2,0%
same,%Inh,ULK3,2%
same,%Inh,VPS34,14%
same,%Inh,VRK2,0%
same,%Inh,WEE1,3%
same,%Inh,WEE2,13%
same,%Inh,WNK1,0%
same,%Inh,WNK2,0%
same,%Inh,WNK3,0%
CNc1nccc(-c2c(-c3ccc(F)cc3)ncn2CCCN2CCOCC2)n1 [SB-222516],%Inh,TRKC,38%
same,%Inh,TRPM6,0%
same,%Inh,TSSK1B,12%
same,%Inh,TSSK3,12%
same,%Inh,TTK,0%
same,%Inh,TXK,9%
same,%Inh,[1],18%
same,%Inh,[2],16%
same,%Inh,TYRO3,17%
same,%Inh,ULK1,13%
same,%Inh,ULK2,0%
same,%Inh,ULK3,17%
same,%Inh,VEGFR2,0%
same,%Inh,VPS34,0%
same,%Inh,VRK2,0%
same,%Inh,WEE1,0%
same,%Inh,WEE2,9%
same,%Inh,WNK1,1%
same,%Inh,WNK2,0%
same,%Inh,WNK3,0%
COc1ccc(-c2nc3n(c2-c2ccncc2)CCC3)cc1 [SKF-104493],%Inh,TRKC; 1 µM,25% and 5%
same,%Inh,TRPM6; 1 µM,0% and 3%
same,%Inh,TSSK1B,0%
same,%Inh,TSSK3; 1 µM,21% and 8%
same,%Inh,TTK; 1 µM,30% and 0%
same,%Inh,TXK,0%
same,%Inh,[1]; 1 µM,7% and 0%
same,%Inh,[2]; 1 µM,9% and 1%
same,%Inh,TYRO3,0%
same,%Inh,ULK1; 1 µM,7% and 0%
same,%Inh,ULK2; 1 µM,13% and 0%
same,%Inh,ULK3; 1 µM,13% and 0%
same,%Inh,VEGFR2; 1 µM,15% and 0%
same,%Inh,VPS34; 1 µM,28% and 20%
same,%Inh,VRK2; 1 µM,7% and 0%
same,%Inh,WEE1,0%
same,%Inh,WEE2; 1 µM,13% and 0%
same,%Inh,WNK1; 1 µM,27% and 0%
same,%Inh,WNK2; 1 µM,0% and 21%
same,%Inh,WNK3; 1 µM,33% and 16%
Cn1cc(-c2ccc3c(c2)CCN3C(=O)Cc2cccc(C(F)(F)F)c2)c2c(N)ncnc21 [GSK2606414],%Inh,TRKC,40%
same,%Inh,TRPM6,0%
same,%Inh,TSSK1B,12%
same,%Inh,TSSK3,0%
same,%Inh,TTK,22%
same,%Inh,TXK,0%
same,%Inh,[1],15%
same,%Inh,[2],0%
same,%Inh,TYRO3,0%
same,%Inh,ULK1,27%
same,%Inh,ULK2,0%
same,%Inh,ULK3,3%
same,%Inh,VEGFR2,0%
same,%Inh,VPS34,22%
same,%Inh,VRK2,20%
same,%Inh,WEE1,0%
same,%Inh,WEE2,19%
same,%Inh,WNK1,3%
same,%Inh,WNK2,7%
same,%Inh,WNK3,0%
COc1ccc(Nc2nccc(N3CCC(NC(=O)Nc4ccc5c(c4)OCO5)C3)n2)cc1 (centres unmarked) [GSK1379745],%Inh,TRKC,51%
same,%Inh,TRPM6,0%
same,%Inh,TSSK1B,0%
same,%Inh,TSSK3,31%
same,%Inh,TTK,0%
same,%Inh,TXK,3%
same,%Inh,[1],45%
same,%Inh,[2],15%
same,%Inh,TYRO3,0%
same,%Inh,ULK1,9%
same,%Inh,ULK2,0%
same,%Inh,ULK3,15%
same,%Inh,VEGFR2,0%
same,%Inh,VPS34,13%
same,%Inh,VRK2,0%
same,%Inh,WEE1,12%
same,%Inh,WEE2,14%
same,%Inh,WNK1,2%
same,%Inh,WNK2,0%
same,%Inh,WNK3,15%
O=C(NCCCN1CCCC1=O)c1cnc(NCc2cc(Cl)ccc2Cl)nc1NC1CCNCC1,%Inh,TRKC,15%
same,%Inh,TRPM6,0%
same,%Inh,TSSK1B,0%
same,%Inh,TSSK3,0%
same,%Inh,TTK,0%
same,%Inh,TXK,0%
same,%Inh,[1],0%
same,%Inh,[2],0%
same,%Inh,TYRO3,14%
same,%Inh,ULK1,0%
same,%Inh,ULK2,0%
same,%Inh,ULK3,0%
same,%Inh,VEGFR2,0%
same,%Inh,VPS34,0%
same,%Inh,VRK2,70%
same,%Inh,WEE1,0%
same,%Inh,WEE2,0%
same,%Inh,WNK1,0%
same,%Inh,WNK2,0%
same,%Inh,WNK3,0%
CC(C)(C)OC(=O)NC1CCCN(c2cc(-c3ccc4c(N)n[nH]c4c3)nc(N)n2)C1 (centres unmarked) [GSK2286096],%Inh,TRKC,0%
same,%Inh,TRPM6,39%
same,%Inh,TSSK1B,0%
same,%Inh,TSSK3,96.5%
same,%Inh,TTK,0%
same,%Inh,TXK,0%
same,%Inh,[1],66%
same,%Inh,[2],0%
same,%Inh,TYRO3,0%
same,%Inh,ULK1,1%
same,%Inh,ULK2,0%
same,%Inh,ULK3,0%
same,%Inh,VEGFR2,0%
same,%Inh,VPS34,0%
same,%Inh,VRK2,0%
same,%Inh,WEE1,17%
same,%Inh,WEE2,0%
same,%Inh,WNK1,6%
same,%Inh,WNK2,70%
same,%Inh,WNK3,8%
FC(F)(F)c1ccc(-c2nn3ncccc3c2-c2ccnc(Nc3cccc(C(F)(F)F)c3)n2)cc1 [GW828205],%Inh,TRKC,0%
same,%Inh,TRPM6,0%
same,%Inh,TSSK1B,0%
same,%Inh,TSSK3,0%
same,%Inh,TTK,0%
same,%Inh,TXK,3%
same,%Inh,[1],0%
same,%Inh,[2],0%
same,%Inh,TYRO3,0%
same,%Inh,ULK1,0%
same,%Inh,ULK2,0%
same,%Inh,ULK3,0%
same,%Inh,VEGFR2,0%
same,%Inh,VPS34,8%
same,%Inh,VRK2,0%
same,%Inh,WEE1,5%
same,%Inh,WEE2,11%
same,%Inh,WNK1,0%
same,%Inh,WNK2,0%
same,%Inh,WNK3,0%
CCn1c(-c2ccncc2)nc2cnccc21 [SB-735216],%Inh,TRKC,36%
same,%Inh,TRPM6,22%
same,%Inh,TSSK1B,8%
same,%Inh,TSSK3,0%
same,%Inh,TTK,0%
same,%Inh,TXK,21%
same,%Inh,[1],0%
same,%Inh,[2],0%
same,%Inh,TYRO3,26%
same,%Inh,ULK1,17%
same,%Inh,ULK2,8%
same,%Inh,ULK3,25%
same,%Inh,VEGFR2,24%
same,%Inh,VPS34,25%
same,%Inh,VRK2,0%
same,%Inh,WEE1,0%
same,%Inh,WEE2,1%
same,%Inh,WNK1,0%
same,%Inh,WNK2,29%
same,%Inh,WNK3,21%
CCCc1ccc(S(=O)(=O)NC2CCN(c3ccnc(Nc4ccc(OC)cc4)n3)C2)cc1 (centres unmarked) [GSK1379737],%Inh,TRKC,36%
same,%Inh,TRPM6,0%
same,%Inh,TSSK1B,0%
same,%Inh,TSSK3,5%
same,%Inh,TTK,0%
same,%Inh,TXK,6%
same,%Inh,[1],53%
same,%Inh,[2],46%
same,%Inh,TYRO3,0%
same,%Inh,ULK1,99.6%
same,%Inh,ULK2,0%
same,%Inh,ULK3,7%
same,%Inh,VEGFR2,0%
same,%Inh,VPS34,36%
same,%Inh,VRK2,4%
same,%Inh,WEE1,12%
same,%Inh,WEE2,0%
same,%Inh,WNK1,8%
same,%Inh,WNK2,0%
same,%Inh,WNK3,38%
Cc1ccc(O)cc1Nc1cc(C(F)(F)F)nc2ccc(-c3ccncc3)cc12 [GW630823],%Inh,TRKC,0%
same,%Inh,TRPM6,0%
same,%Inh,TSSK1B,0%
same,%Inh,TSSK3,0%
same,%Inh,TTK,3%
same,%Inh,TXK,10%
same,%Inh,[1],0%
same,%Inh,[2],0%
same,%Inh,TYRO3,36%
same,%Inh,ULK1,0%
same,%Inh,ULK2,0%
same,%Inh,ULK3,0%
same,%Inh,VEGFR2,0%
same,%Inh,VPS34,0%
same,%Inh,VRK2,0%
same,%Inh,WEE1,0%
same,%Inh,WEE2,30%
same,%Inh,WNK1,0%
same,%Inh,WNK2,0%
same,%Inh,WNK3,0%
Nc1nc(-c2cccnc2)c(-c2ccnc3ccccc23)s1 [GW684083],%Inh,TRKC,25%
same,%Inh,TRPM6,14%
same,%Inh,TSSK1B,0%
same,%Inh,TSSK3,9%
same,%Inh,TTK,0%
same,%Inh,TXK,0%
same,%Inh,[1],41%
same,%Inh,[2],62%
same,%Inh,TYRO3,0%
same,%Inh,ULK1,5%
same,%Inh,ULK2,0%
same,%Inh,ULK3,18%
same,%Inh,VEGFR2,0%
same,%Inh,VPS34,72%
same,%Inh,VRK2,16%
same,%Inh,WEE1,27%
same,%Inh,WEE2,11%
same,%Inh,WNK1,0%
same,%Inh,WNK2,0%
same,%Inh,WNK3,31%
O=C(Nc1ccccc1F)NC1CCN(c2ccnc(Nc3ccc(F)cc3)n2)C1 (centres unmarked) [GSK1379722],%Inh,TRKC,22%
same,%Inh,TRPM6,0%
same,%Inh,TSSK1B,12%
same,%Inh,TSSK3,31%
same,%Inh,TTK,7%
same,%Inh,TXK,16%
same,%Inh,[1],23%
same,%Inh,[2],20%
same,%Inh,TYRO3,0%
same,%Inh,ULK1,0%
same,%Inh,ULK2,0%
same,%Inh,ULK3,8%
same,%Inh,VEGFR2,0%
same,%Inh,VPS34,0%
same,%Inh,VRK2,16%
same,%Inh,WEE1,9%
same,%Inh,WEE2,0%
same,%Inh,WNK1,10%
same,%Inh,WNK2,0%
same,%Inh,WNK3,38%
CS(=O)(=O)CCNCc1ccc(-c2ccc3ncnc(Nc4ccc(OCc5ccccc5)c(Cl)c4)c3c2)o1.Cl [GW574783],%Inh,TRKC,24%
same,%Inh,TRPM6,7%
same,%Inh,TSSK1B,39%
same,%Inh,TSSK3,21%
same,%Inh,TTK,18%
same,%Inh,TXK,10%
same,%Inh,[1],27%
same,%Inh,[2],22%
same,%Inh,TYRO3,0%
same,%Inh,ULK1,0%
same,%Inh,ULK2,0%
same,%Inh,ULK3,0%
same,%Inh,VEGFR2,0%
same,%Inh,VPS34,18%
same,%Inh,VRK2,42%
same,%Inh,WEE1,12%
same,%Inh,WEE2,19%
same,%Inh,WNK1,11%
same,%Inh,WNK2,10%
same,%Inh,WNK3,29%
